The supplement of paper PMC7156485

What follows are compounds tested on TDF (assay: H1.0 immunofluorescence intensity relative to DMSO (% of DMSO); higher = stronger H1.0 induction, active = 120 or more). Details: concentration: 10 µM; 24 h.
How it was run: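 HCC1569 and TDF cells (800 per well, 384-well plates, RPMI with 10% FBS) were treated with compounds at 10 µM for 24 h at 37 °C, in triplicate. Cells were fixed in 3.7% formaldehyde and stained with a rabbit anti-H1.0 antibody, an AlexaFluor 647 secondary and DAPI; six fields per well were imaged at ×10. H1.0 nuclear intensity or cell number is expressed as percent of the plate DMSO control, taking the median of replicates. HCC1569 values were smoothed for positional effects.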
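Also: TDF is a line of transformed human dermal fibroblasts of mesenchymal origin.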

H1.0 immunofluorescence intensity, inactive:
Cc1ccc(NC(=O)c2ccc(CN3CCN(C)CC3)cc2)cc1Nc1nccc(-c2cccnc2)n1 [Imatinib] 107
CCCCCCCCCC(=O)NC(CN1CCOCC1)C(O)c1ccccc1 (racemic) 96.7
C[N+](C)(C)CC(O)CC(=O)[O-].Cl (racemic) 97.1
CCN1CCN(c2cc3c(cc2F)c(=O)c(C(=O)O)cn3C2CC2)CC1 [Enrofloxacin] 96.4
CC1(C)CNc2cc(NC(=O)c3cccnc3NCc3ccncc3)ccc21 [Motesanib] 107
Cc1ccc(C(=CCN2CCCC2)c2ccccn2)cc1.Cl [Trans-triprolidine.HCl] 99
O=c1c2ccccc2[nH]c(=S)n1CCN1CCC(=C(c2ccc(F)cc2)c2ccc(F)cc2)CC1 [Diacylglycerol Kinase Inhibitor II] 93.9
Br.Br.N=C(N)SCCN [2-(2-Aminoethyl)isothiourea dihydrobromide] 96.9
O=C(Nc1cccc(Cl)c1)Nc1ncc(CCNc2ncnc3ccsc23)s1 103
O=C1CCC(c2ccc(-n3ccnc3)cc2)=NN1 [Imazodan] 103
CCCn1cnc2c1c(=O)n(CCCCC(C)=O)c(=O)n2C [Propentofylline] 90.3
COC(=O)C1C(O)CCC2CN3CCc4c([nH]c5ccccc45)C3CC21.Cl (configuration not stated) [Rauwolscine hydrochloride] 87
OCCOc1ccc(/C(=C(/CCCl)c2ccccc2)c2ccccc2)cc1 [2-{4-[(1Z)-4-chloro-1,2-diphenyl-1-butenyl]phenoxy}ethanol] 100
COC(=O)CNC(=O)C(=O)OC [methyl 2-(2-methoxy-2-oxoethylamino)-2-oxoacetate] 99.2
CC(CCc1ccc(O)cc1)NCCc1ccc(O)c(O)c1.Cl (configuration not stated) [Dobutamine hydrochloride] 85.4
Cl.O.O=C(O)CN(CCN(CC(=O)O)Cc1ccccc1O)Cc1ccccc1O 108
C=CC(N)CCC(=O)O (racemic) 97.3
CC12C=Cc3occc3C1CCC13CC(=O)C(CCC12)C3 (configuration not stated) [16-Oxokahweol] 91.4
N#Cc1c(O)c2c(-c3ccc(-c4ccccc4O)cc3)csc2[nH]c1=O 98.8
CC1C(=O)OC2C(O)C34C5CC(C(C)(C)C)C36C(OC(=O)C6O)OC4(C(=O)O5)C12O (configuration not stated) [Ginkgolide B] 101
CCCCc1oc2ccccc2c1C(=O)c1cc(I)c(OCCN(CC)CC)c(I)c1.Cl [Amiodarone hydrochloride] 98.9
O=C(OC12CC3CC(CC(C3)C1)C2)c1ccc(NCc2cc(O)ccc2O)cc1 [1-adamantyl 4-[(2,5-dihydroxybenzyl)amino]benzoate] 120
CN(C)c1nc(N(C)C)nc(N(C)C)n1 [Altretamine] 100
CC1=NN(c2ccc(C(=O)O)cc2)C(=O)/C1=C\c1ccc(-c2cc(C)c(C)cc2[N+](=O)[O-])o1 84.9
CC(N)=NCCCC[C@H](N)C(=O)O.Cl [L-N6-(1-Iminoethyl)lysine hydrochloride] 84.8
CCC1(c2ccccc2)C(=O)NCNC1=O [Primidone] 98
Cc1ccccc1/N=N/c1ccc(NC(=O)c2ccnn2C)c(C)c1 98.5
CCCCCCCCCCCCCC=CC(O)C(N)CO (configuration not stated) [Sphingosine] 96.9
CNC(=C[N+](=O)[O-])NCCSCc1ccc(CN(C)C)o1.Cl [Ranitidine.HCl] 95.3
CCCCC1(C2CCCC2)Cc2cc(OCC(=O)O)c(Cl)c(Cl)c2C1=O (stereo not drawn) [R(+)-Butylindazone] 86.7
COc1nc(C)nc(Cl)c1NC1=NCCN1.Cl [Moxonidine hydrochloride] 92

H1.0 immunofluorescence intensity, active:
O=C1NCCN1CCN1CCC(c2cn(-c3ccc(F)cc3)c3ccc(Cl)cc23)CC1 213
